Bioassay records: PubChem, University of Kansas High Throughput Screening Laboratory
Hits are enriched below; roughly 3.5% of the tested compounds scored in any of these assays.
mHTT-CaM PPI inh – inhibitors of human mutant huntingtin-calmodulin interaction | inhibition, % at 15 µM | 190,000 compounds, 3.6% hits | AlphaScreen His-mHTT/GST-CaM binding, luminescence
Pf apPOL block – Pf-apPOL DNA polymerase inhibition; Recombinant Pf-apPOL, molecular beacon fluorescence, 1.5 h; inhibition, % at 10 µM; 210,000 compounds, 0.25% hits
A number is an active result. No stated cut-off is given here; in the data, active means inhibition above about 50%; inactive means the rest.

`O=C1CC(c2ccc(Cl)c(Cl)c2)CC(O)=C1C=NCCN1CCNCC1` (centres undefined) gave mHTT-CaM PPI inh 59 and Pf apPOL block inactive.
`CCOc1ccc(/C=C2\SC(=O)N(CNc3ccc(OC)c(Cl)c3)C2=O)cc1` gave mHTT-CaM PPI inh inactive and Pf apPOL block inactive.
`CC(Oc1ccc(Cl)cc1Cl)C(=O)Nc1cccc(F)c1` (centres undefined) gave mHTT-CaM PPI inh inactive and Pf apPOL block inactive.
Screening Cc1ccccc1NC(=O)CN1C(=O)CC(c2ccccc2)=Nc2cccnc21 returned mHTT-CaM PPI inh inactive and Pf apPOL block inactive.
For COc1cc(CNc2cccc(F)c2)c([N+](=O)[O-])cc1OC the results were mHTT-CaM PPI inh 60.7 and Pf apPOL block inactive.
`CCOC(=O)Cc1ccc(NC(=O)N2CCc3nc[nH]c3C2)cc1` gave mHTT-CaM PPI inh inactive and Pf apPOL block inactive.
`COc1ccccc1N1CCN(CC(O)c2ccc3c(c2)OCO3)CC1` (centres undefined) gave mHTT-CaM PPI inh inactive and Pf apPOL block inactive.
COc1nn(C)cc1C(=O)Nc1ccc(C(=O)NCc2c(F)cccc2F)cc1 was read as mHTT-CaM PPI inh inactive and Pf apPOL block inactive.
Screening COc1ccc(-c2cn3c(n2)N(C(=O)Cc2cccs2)CCC3)cc1 returned mHTT-CaM PPI inh inactive and Pf apPOL block inactive.
For CN(C)c1cccc(C(=O)N2CCC(CCOc3ccccc3)CC2)c1 the results were mHTT-CaM PPI inh 86.2 and Pf apPOL block inactive.
`Cc1cccc(CN2CCc3c(cc(C(=O)NCc4ccco4)n3C)C2)c1` gave mHTT-CaM PPI inh 57 and Pf apPOL block inactive.
CC(C)(C)N=C1Nc2ncccc2NC12CCCN(C(=O)Cc1cccnc1)C2 (centres undefined) was read as mHTT-CaM PPI inh inactive and Pf apPOL block inactive.
`Cc1cc(OCc2nc(C(=O)NC(C)C)cs2)ccc1Cl` gave mHTT-CaM PPI inh 66.0 and Pf apPOL block inactive.
`Ic1ccc(-c2csc(Nc3ccc4c(c3)OCO4)n2)cc1` gave mHTT-CaM PPI inh 62.0 and Pf apPOL block inactive.
COc1cc(C)nc(OCCNS(=O)(=O)c2ccc(C)cc2)n1 was read as mHTT-CaM PPI inh inactive and Pf apPOL block inactive.
`COc1ccc(C(NC(=O)CCc2ccccc2)c2ccc3cccnc3c2O)cc1` (centres undefined) gave mHTT-CaM PPI inh 100 and Pf apPOL block inactive.
For O=C1c2ccccc2C(=O)c2c1oc1c3c(ccc21)OCN(CCC1=CCCCC1)C3 the results were mHTT-CaM PPI inh 79 and Pf apPOL block inactive.
For O=C(Nc1nc(-c2ccccn2)cs1)c1ccc(Oc2ccccc2)cc1 the results were mHTT-CaM PPI inh 94.0 and Pf apPOL block inactive.
CC(=O)N1CCc2cc(N3CC(C(=O)Nc4ccc(N5CCOCC5)cc4)CC3=O)ccc21 (centres undefined) was read as mHTT-CaM PPI inh inactive and Pf apPOL block inactive.
`CCOc1ccc(-c2n[nH]c(C)c2Oc2ccc(F)cc2)c(O)c1` gave mHTT-CaM PPI inh inactive and Pf apPOL block inactive.
`O=C(Cc1cccs1)N1CCN(c2ncnc3c2CCC3)CC1` gave mHTT-CaM PPI inh inactive and Pf apPOL block inactive.
`CN1c2ccc(Cl)cc2C(=O)NC12CCN(C(=O)NCc1ccc(F)cc1)CC2` gave mHTT-CaM PPI inh inactive and Pf apPOL block inactive.
CCNC(=O)/C(=C\c1ccc2c(c1)OCO2)NC(=O)c1ccco1 was read as mHTT-CaM PPI inh inactive and Pf apPOL block inactive.
`CCc1nn(-c2ccc(C)cc2)c(CC)c1C(=O)N1CCN(CC)CC1` gave mHTT-CaM PPI inh inactive and Pf apPOL block inactive.
Screening COc1ccc(N=Cc2ccc(O)c3c2OC(N)=C(C#N)C3c2cccc([N+](=O)[O-])c2)cc1 (centres undefined) returned mHTT-CaM PPI inh 99.0 and Pf apPOL block inactive.
For O=[N+]([O-])c1ccc(OS(=O)(=O)c2ccc3ccccc3c2)c2ncccc12 the results were mHTT-CaM PPI inh 100.
Cc1ccc(S(=O)(=O)CCC(=O)Nc2ncc(Br)s2)cc1 was read as mHTT-CaM PPI inh 69.0 and Pf apPOL block inactive.
COc1ccc(CNc2cc([N+](=O)[O-])ccc2OC)cc1 was read as mHTT-CaM PPI inh inactive and Pf apPOL block inactive.
For COc1cccc(C2=CC(c3ccc(OC)cc3OC)n3nnnc3N2)c1 (centres undefined) the results were mHTT-CaM PPI inh inactive and Pf apPOL block inactive.
O=C(CC1c2ccccc2C=C(c2ccsc2)N1c1ccc(-c2cccnc2)cc1)C1CC1 (centres undefined) was read as mHTT-CaM PPI inh 84 and Pf apPOL block inactive.
`COc1ccc(NC(=O)CN(c2ccc(C)cc2)S(=O)(=O)c2ccc(F)cc2)cc1OC` gave mHTT-CaM PPI inh inactive and Pf apPOL block 90.
For CCCn1cc2c3c(cccc31)CN(C(=O)Nc1ccc(OC)cc1)CC2 the results were mHTT-CaM PPI inh inactive and Pf apPOL block inactive.
`O=c1/c(=C/c2ccc(Br)c([N+](=O)[O-])c2)sc2nc3ccccc3n12` gave mHTT-CaM PPI inh inactive and Pf apPOL block inactive.
`COc1ccc(C2Oc3c(OC)cccc3C3CC(c4ccc(C)o4)=NN32)cc1` (centres undefined) gave mHTT-CaM PPI inh 83 and Pf apPOL block inactive.
Screening CCCCOCC(O)C[N+]1(Cc2ccccc2)CCOCC1 (centres undefined) returned mHTT-CaM PPI inh inactive and Pf apPOL block inactive.
